Source: PubChem BioAssay (NCI)
The panel holds about 83,000 compounds, 20% with a hit somewhere; the sample as a whole holds those more often.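 96-well plates, one dose, 48 hours. Percent growth reported; active if below 10.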 Active and inactive are the calls of the source.

Key:
Assay in all cases: NCI-60 one-dose screen, 48 h (100 = growth as untreated, 0 = no growth, -100 = all killed)
[1] = test system: SR leukemia; conditions: 10 µM unless noted
[2] = test system: RPMI-8226 leukemia; conditions: 10 µM unless noted
[3] = test system: OVCAR-8 ovarian; conditions: 10 µM unless noted
[4] = test system: OVCAR-5 ovarian; conditions: 10 µM unless noted
[5] = test system: OVCAR-4 ovarian; conditions: 10 µM unless noted
[6] = test system: SK-OV-3 ovarian; conditions: 10 µM unless noted
[7] = test system: IGROV1 ovarian; conditions: 10 µM unless noted
[8] = test system: OVCAR-3 ovarian; conditions: 10 µM unless noted
[9] = test system: HS 578T breast; conditions: 10 µM
[10] = test system: T-47D breast; conditions: 10 µM unless noted
[11] = test system: MDA-MB-435 melanoma; conditions: 10 µM unless noted
[12] = test system: SW-620 colon; conditions: 10 µM unless noted
[13] = test system: MCF7 breast; conditions: 10 µM unless noted
[14] = test system: HCT-116 colon; conditions: 10 µM unless noted
[15] = test system: KM12 colon; conditions: 10 µM unless noted
[16] = test system: NCI/ADR-RES ovarian; conditions: 10 µM unless noted
[17] = test system: BT-549 breast; conditions: 10 µM unless noted
[18] = test system: HCC-2998 colon; conditions: 10 µM

Measured: growth

Clc1nc(Cl)c2ncn(C/C=C\Cn3cnc4c(Cl)nc(Cl)nc43)c2n1
inactive: [6] 32.8%
active: [1] -48.2% | [2] -61.2% | [3] -57.4% | [4] -9.17% | [5] -89.2% | [7] -82.3% | [8] -97% | [9] -41.5% | [10] -44.4% | [11] -66.9% | [12] -52.6% | [13] -78% | [14] -71% | [15] -69.2%

O=C1CSC(c2c(F)cccc2Cl)N1NC(=O)C(O)(c1ccccc1)c1ccccc1 (configuration not stated)
inactive: [1] 95.5% | [2] 94% | [3] 98.3% | [4] 103% | [5] 97.4% | [6] 101% | [7] 72% | [8] 100% | [9] 90.1% | [16] 95.4% | [10] 93.3% | [17] 104% | [11] 104% | [12] 99.9% | [13] 110% | [14] 94.8% | [15] 108%

CC(N)C(Cc1ccccc1)c1ccc(Cl)cc1 (configuration not stated)
inactive: [1] 67.9% | [2] 94.5% | [3] 96.1% | [4] 80.8% | [5] 85.8% | [6] 72.5% | [7] 94.8% | [8] 102% | [9] 86.2% | [10] 75.5% | [17] 88.4% | [11] 94.1% | [12] 88.9% | [13] 90.3% | [14] 78.8% | [18] 84.5% | [15] 98.9%

Cc1cc(C2(c3ccc(O)c(C)c3)OS(=O)(=O)c3ccccc32)ccc1O
inactive: [1] 97.2% | [2] 99.3% | [3] 107% | [4] 110% | [5] 107% | [6] 111% | [7] 105% | [8] 119% | [9] 101% | [16] 109% | [10] 110% | [11] 113% | [12] 108% | [13] 101% | [14] 104% | [18] 114% | [15] 110%

CC(=O)C1CC(C)CCC1C(C)C (configuration not stated)
inactive: [1] 78.9% | [2] 56.3% | [3] 109% | [4] 105% | [5] 61.4% | [6] 108% | [7] 99.2% | [8] 94.7% | [9] 106% | [16] 86.4% | [10] 71.9% | [11] 121% | [12] 106% | [13] 85.3% | [14] 61.6% | [18] 104% | [15] 98%

C=C1CC[C@@H]2[C@](C)(COC(C)=O)[C@H](OC(C)=O)CC[C@@]2(C)[C@@H]1C/C=C1/C(=O)OC[C@H]1OC(C)=O
active: [1] 5.73% | [8] -21.3% | [14] -37.3%
inactive: [2] 14.1% | [3] 27.1% | [4] 53.7% | [5] 66.5% | [6] 101% | [7] 103% | [9] 100% | [16] 25% | [10] 42.8% | [17] 27.4% | [11] 33.1% | [13] 22.9% | [18] 67.3%

COc1cc2c3c(c1)nc(C)n3CCC2
inactive: [1] 101% | [2] 105% | [3] 96.4% | [4] 102% | [5] 96% | [6] 90.8% | [7] 109% | [8] 109% | [9] 105% | [16] 103% | [10] 95.8% | [17] 94.2% | [11] 100% | [13] 99.5% | [14] 92.8% | [18] 99.8% | [15] 108%

CC(C)(C)CC(C)(C)Nc1c(-c2c(O)c3ccccc3oc2=O)nc2c(Cl)cc(C(F)(F)F)cn12
inactive: [1] 104% | [2] 99.2% | [3] 102% | [4] 109% | [5] 100% | [6] 93% | [7] 90.4% | [8] 112% | [9] 103% | [10] 95.3% | [17] 78.7% | [11] 103% | [12] 102% | [13] 107% | [14] 70.4% | [18] 107% | [15] 103%

Cc1ccc(-[n+]2c3cc(N)c(C)cc3nc3cc(C)c(Nc4ccccc4)cc32)cc1
active: [1] -39.1% | [2] -36.5% | [3] -6.17% | [4] -61.3% | [5] -38.7% | [6] -90.4% | [7] -59.5% | [8] -97.4% | [16] -21.8% | [10] -74.7% | [11] -73.6% | [12] -71.8% | [13] -81.8% | [14] -100% | [18] -98% | [15] -92.7%
inactive: [9] 18.8%

CC[n+]1c(/C=C/C=C2\N(C)c3ccccc3C2(C)C)sc2ccccc21
inactive: [3] 12.8% | [4] 27.4% | [5] 19.9% | [7] 32% | [9] 39.8% | [16] 30.4% | [18] 32.2%
active: [1] -5.33% | [2] -31% | [6] -12.3% | [8] 8.88% | [10] 4.61% | [17] -2.69% | [11] 4.07% | [13] -26.9% | [14] 7.25% | [15] 3.17%

O=C(NO)c1ccc(Cn2c(=O)n(-c3ccccc3F)c(=O)c3ccccc32)cc1
active: [1] 1.63% | [3] -39.3% | [6] 9.04% | [7] -21.7% | [8] -17.8% | [10] 8.62% | [11] -78.7% | [12] 0.226% | [14] -3.7% | [18] -32.9% | [15] -40.7%
inactive: [2] 13.3% | [4] 27.8% | [5] 18.2% | [9] 46.6% | [16] 41.6% | [17] 21.3% | [13] 20.8%

N#Cc1c(-c2ccc(C(F)(F)F)cc2)cc(NCC2CCS(=O)(=O)CC2)n2c1nc1ccccc12
inactive: [1] 79.9% | [2] 80.9% | [3] 93.3% | [4] 103% | [5] 85.4% | [6] 83.3% | [7] 85.6% | [8] 97.9% | [9] 81.3% | [16] 103% | [10] 64.3% | [17] 64.9% | [11] 92.8% | [13] 85.6% | [14] 74.9% | [18] 91.9% | [15] 98.4%

CCOc1ccc(N=C(C)Nc2ccc(OCC)cc2)cc1
inactive: [1] 84.5% | [2] 116% | [3] 106% | [4] 104% | [5] 104% | [6] 121% | [7] 106% | [8] 133% | [9] 106% | [16] 101% | [10] 105% | [11] 115% | [12] 104% | [13] 102% | [14] 104% | [18] 104% | [15] 117%

O=C1CCC(=O)CC1
inactive: [1] 97.4% | [2] 110% | [3] 101% | [4] 92.3% | [5] 113% | [6] 112% | [7] 96.3% | [8] 117% | [9] 103% | [16] 104% | [10] 102% | [11] 102% | [12] 103% | [13] 101% | [14] 109% | [18] 99.9% | [15] 106%

CCN1CCN(c2nc(C)cc(N(CCCNc3ccnc4cc(Cl)ccc34)Cc3ccc4c(c3)OCO4)n2)CC1
active: [1] -45.2% | [2] -41.9% | [3] -12.4% | [5] 2.74% | [7] 0.209% | [8] -28.3% | [9] -44.8% | [10] -60.9% | [17] -53.1% | [11] -86.8% | [13] 7.69% | [14] -9.36% | [18] -40.3%
inactive: [4] 51.6% | [6] 33.3% | [16] 30.2% | [15] 23.7%

N#Cc1c(NC(=O)c2cccs2)[n+]([O-])c2ccc(F)cc2[n+]1[O-]
inactive: [1] 77% | [2] 93.2% | [3] 95.6% | [4] 108% | [5] 85.7% | [6] 82.6% | [7] 68.9% | [8] 98.3% | [16] 111% | [10] 76.9% | [17] 99.6% | [11] 105% | [12] 74% | [13] 86.5% | [14] 104%

COC(=O)N[C@@H](C)CNc1nccc(-c2cn(C(C)C)nc2-c2cc(Cl)cc(NS(C)(=O)=O)c2F)n1
inactive: [1] 51.7% | [2] 113% | [3] 72.5% | [4] 42.9% | [5] 71.4% | [6] 22.8% | [7] 42.2% | [8] 87% | [16] 96.8% | [10] 79.3% | [17] 72.9% | [11] 25.5% | [12] 52.7% | [13] 95.2% | [14] 19.5% | [18] 69.6% | [15] 69.7%

Cn1cnc2c(F)c(Nc3ccc(Br)cc3Cl)c(C(=O)NOCCO)cc21
inactive: [1] 75% | [2] 69.9% | [3] 66.4% | [5] 65.5% | [6] 51.5% | [7] 25.3% | [8] 106% | [16] 68.6% | [10] 70% | [17] 78.5% | [11] 33.3% | [12] 24.2% | [13] 96% | [14] 17.6% | [15] 28.6%
active: [4] 7.92% | [18] -10.2%
